Records with an inconclusive call do not appear. Active and inactive are the calls of the source. Rule for the calls: active = hit-call score of the fitted dose curve at least 0.9, where 1 is the maximum; inconclusive = response in the unintended direction; inactive = score below 0.9.

The nature of assay [1]: TOX21_p53_BLA_p2_viability: Viability Assessment in the Tox21 HCT-116 p53 Agonism Beta-lactamase Assay, Phase 2 (AID 2283591).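 Note: compound exposure lasted 16 h at 37 °C; actives lower the ATP signal meaning cytotoxicity.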 The method in brief:
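HCT-116 p53-bla cells (4000/well) rested 5 h at 37C, then received compounds in DMSO (217-fold dilution) for 16 h at 37C, 5% CO2. After the CCF4 read, CellTiter-Glo was added; ATP luminescence was read after 30 min at room temperature.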

Assay [2] addresses Cellular tumor antigen p53 (Homo sapiens) (UniProt P04637). Put plainly: TOX21_p53_BLA_p2_ratio: Tox21 HCT-116 p53 Agonism Beta-lactamase Assay, Ratio, Phase 2 (AID 2283592). The method in brief: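 Read-out is the blue/green (460/530 nm, 405 nm excitation) ratio after 2 h CCF4-AM loading, fitted as gain versus DMSO. Compounds, pinned at 217-fold dilution from DMSO stocks, stayed 16 h on HCT-116 beta-lactamase reporter cells seeded 5 h earlier.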

Assay [3] is described as follows: TOX21_p53_BLA_p3_viability: Viability Assessment in the Tox21 HCT-116 p53 Agonism Beta-lactamase Assay, Phase 3 (AID 2283593).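 Note: cells exposed to compound for 16 h before reading.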 In a few lines: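 HCT-116 cells (4000/well) rested 5 h at 37C, then got DMSO compounds by pin tool (217-fold dilution) for 16 h at 37C, 5% CO2. After the bla read, CellTiter-Glo was added and luminescence read at 30 min, room temperature.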

The target in assay [4] is Cellular tumor antigen p53 (Homo sapiens) (UniProt P04637). Nature of the assay: TOX21_p53_BLA_p3_ratio: Tox21 HCT-116 p53 Agonism Beta-lactamase Assay, Ratio, Phase 3 (AID 2283596). The method in brief: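 Cells were seeded at 4000/well, rested 5 h at 37C, then dosed with DMSO compound solutions (217-fold dilution) for 16 h. CCF4-AM substrate was loaded for 2 h at room temperature, and the 460/530 nm emission ratio was fitted for gain of signal versus DMSO.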
Cellular tumor antigen p53 (Homo sapiens), sequence (P04637 whole entry, looked up): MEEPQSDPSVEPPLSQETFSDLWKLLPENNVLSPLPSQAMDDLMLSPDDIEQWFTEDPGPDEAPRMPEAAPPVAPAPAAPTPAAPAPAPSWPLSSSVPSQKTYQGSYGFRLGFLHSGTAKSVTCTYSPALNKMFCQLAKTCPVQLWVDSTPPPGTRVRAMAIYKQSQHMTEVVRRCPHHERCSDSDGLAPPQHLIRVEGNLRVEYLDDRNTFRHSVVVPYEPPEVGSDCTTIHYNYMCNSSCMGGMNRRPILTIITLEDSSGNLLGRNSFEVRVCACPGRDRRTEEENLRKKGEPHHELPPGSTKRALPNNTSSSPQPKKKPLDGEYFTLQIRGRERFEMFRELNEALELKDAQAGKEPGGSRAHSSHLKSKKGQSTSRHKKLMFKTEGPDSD

The target is the same in assay [5]. Put plainly: TOX21_p53_BLA_p5_ratio: Tox21 HCT-116 p53 Agonism Beta-lactamase Assay, Ratio, Phase 5 (AID 2283599). The method in brief: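 HCT-116 cells carrying a p53-inducible beta-lactamase reporter were seeded at 4000 cells/well and dosed after 5 h with compound in DMSO (217-fold dilution). After 16 h at 37C, CCF4-AM substrate was added for 2 h, and the 460/530 nm emission ratio was scored as gain-of-signal versus DMSO.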

Assay [6] shares this target. Put plainly: TOX21_p53_BLA_p4_ratio: Tox21 HCT-116 p53 Agonism Beta-lactamase Assay, Ratio, Phase 4 (AID 2283601). In a few lines:
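HCT116 cells carrying an inducible beta-lactamase reporter were plated at 4000 cells/well, rested 5 h, then exposed to compounds in DMSO (217-fold dilution) for 16 h at 37C. CCF4-AM substrate was loaded 2 h at room temperature; 460/530 nm emission ratio scored gain-of-signal versus DMSO.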

Assay [7] can be described thus: CCTE_Deisenroth_AIME_96WELL_CTox_Active: Cytotoxicity Assessment (CTOX) in CCTE's 96-well Estrogen Receptor Transactivation Assay with AIME metabolic competence (metabolism positive), Deisenroth Lab (AID 2284028). In a few lines: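 Cytotoxicity in VM7Luc4E2 breast cells after 24 h exposure to medium from a 2 h metabolic pre-incubation with induced rat hepatic S9 in alginate microspheres; fluorescent live-cell protease readout, 10-point series 0.002–200 uM, n=4.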

A short description of assay [8]: CCTE_Deisenroth_AIME_96WELL_CTox_Inactive: Cytotoxicity Assessment (CTOX) in CCTE's 96-well Estrogen Receptor Transactivation Assay without AIME metabolic competence (metabolism negative), Deisenroth Lab (AID 2284029). The method in brief: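 Cytotoxicity in VM7Luc4E2 breast cells was scored as loss of fluorescent signal from a live-cell protease substrate 24 h after exposure, using bidirectional curve fitting. Test media came from a 2 h metabolism-negative pre-incubation (alginate-water, no hepatic S9) of compounds at 0.002-200 uM, with at least four replicates.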

As to `Cc1cccc(Nc2ncccc2C(=O)O)c1C`, the outcome in assay [1], in assay [2], in assay [3], in assay [4], in assay [5] and in assay [6] was inactive.
With `O=C(O)C(Cc1cc(I)c(O)c(I)c1)c1ccccc1` (centres undefined), the molecule was called inactive in assay [1], in assay [2], in assay [3], in assay [4], in assay [5] and in assay [6].
As for `FC(F)(F)C(F)(F)C(F)(F)C(F)(F)C(F)(F)C(F)(F)C(F)(F)C(F)(F)Br`, the outcome in assay [1], in assay [2], in assay [3], in assay [4], in assay [5] and in assay [6] was inactive.
Regarding `Nc1c(Br)cc(Br)cc1CNC1CCC(O)CC1` (centres undefined), the outcome in assay [1], in assay [2], in assay [3], in assay [4], in assay [5] and in assay [6] was inactive.
With `CC(C)(c1ccccc1)c1ccccc1`, the molecule was called inactive in assay [1], in assay [2], in assay [3], in assay [4], in assay [5] and in assay [6]. Further, the molecule was called inactive in assay [7] and in assay [8].
For `CC1=C(C)C(=O)C(CCCCC#CCCCC#CCO)=C(C)C1=O`, the molecule was classed as inactive in assay [1], in assay [2], in assay [3], in assay [4], in assay [5] and in assay [6].
In the case of `O=C=Nc1cccc(C(F)(F)F)c1`, the molecule was called inactive in assay [1], in assay [3], in assay [4], in assay [5] and in assay [6]. Moreover, in assay [2], the half-maximal activity concentration (AC50) (commonly the concentration giving half of the maximal activity seen) was 86.2 µM (active).

The record behind these values is PubChem BioAssay (EPA / NIEHS).
